The campaign covered roughly 220,000 compounds. About 160 (0.073%) were called active.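 Rule for the calls: active = fold induction of absorbance versus untreated yeast above a set limit, then at least 30% activation at any dose in follow-up; inconclusive = repeats straddling the limit, or above it without dose testing; inactive = fold induction below the set limit.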 Only a sample is shown. Entries with a potency or affinity are not part of this list.
Assay: enhancers of respiration in Yfh1-depleted yeast, dose response, Friedreich's ataxia, plus single-dose screen (AID 1465)
Conditions: S. cerevisiae Yfh1-off respiration, WST-1 reduction, 72 h; at 50 µM; stronger effect = higher value

Row | Compound | fold induction
1 | CC(Oc1cccc2c1OC(C)(C)C2)C(=O)O (configuration not stated) | 1.05 (inactive)
2 | CC(C)c1nnc(SCC(=O)N2CCc3ccccc32)n1C | 0.98 (inactive)
3 | O=C1c2ccccc2NC(c2ccc(-c3ccc(Br)cc3)o2)N1O (configuration not stated) | 0.77 (inactive)
4 | O=C1c2ccccc2NC(c2ccc(-c3cccc([N+](=O)[O-])c3)o2)N1O (configuration not stated) | 0.9 (inactive)
5 | O=c1oc2ccccc2cc1C1=Nn2c(nnc2-c2cccnc2)SC1 | 1.06 (inactive)
6 | Cc1c(/C=N/NC(=O)c2cccnc2)c2ccccc2n1Cc1ccccc1 | 1.01 (inactive)
7 | COc1ccc(Cn2c(O)c(C=Nc3ccc(OC)cc3)c3ccccc3c2=O)cc1 | 1.13 (inactive)
8 | O=C(N/N=C/c1c(O)n(-c2ccccc2Cl)c(=O)c2ccccc12)c1cccnc1 | 1.49 (inactive)
9 | COc1ccc(Cn2c(O)c(C=Nc3ccccc3)c3ccccc3c2=O)cc1 | 1.05 (inactive)
10 | CC1CCC(NC(=S)NCCN(C)C)CC1 (configuration not stated) | 1 (inactive)
11 | O=C1C2CCCN2C(c2ccc(Br)cc2)N1c1ccc(F)cc1 (configuration not stated) | 0.86 (inactive)
12 | CCOC(=O)/C(C(N)=NCC(C)C)=C(/O)c1ccccc1 | 0.925 (inactive)
13 | O=C(CSc1nc(-c2ccc(F)cc2)cc(C(F)(F)F)n1)Nc1ccc2c(c1)OCO2 | 0.96 (inactive)
14 | O=C(OCCOc1ccccc1)c1n[nH]c2ccccc12 | 0.95 (inactive)
15 | COC(=O)[C@H](C)NC(=O)Nc1ccc(OC)cc1OC | 1.1 (inactive)
16 | Cc1noc(C)c1CSc1ccc(Br)cc1 | 0.89 (inactive)
17 | COc1ccc(C(=O)NCC(=O)N/N=C/C=C/c2ccccc2)cc1OC | 0.96 (inactive)
18 | CCCCCCN1C=CC(=C/C=C(\C#N)C(=O)OCC)C=C1 | 1.18 (inactive)
19 | CCOC(=O)/C(C#N)=C/C=C1\C=Cc2ccccc2N1CC | 1 (inactive)

Row | Compound | fold induction
20 | CCCCNC(=S)N1CCN(c2ccc(C(C)=O)cc2)CC1 | 0.96 (inactive)
21 | COc1cccc(NC(=O)NCCC2=CCCCC2)c1 | 0.86 (inactive)
22 | Cc1ccccc1C(=O)NNC(=O)C(C)N1C(=O)c2ccccc2C1=O (configuration not stated) | 1.01 (inactive)
23 | NC(=S)n1[nH]c(-c2ccc([N+](=O)[O-])cc2)c(N=Nc2cccc(Cl)c2)c1=O | 1.01 (inactive)
24 | NC(=S)n1[nH]c(-c2ccc([N+](=O)[O-])cc2)c(N=Nc2ccc(Cl)cc2)c1=O | 1.58 (inactive)
25 | Cc1ccc(-n2c(SCC(=O)Nc3cc(C)on3)nc3c(c2=O)SC(C)C3)cc1 (configuration not stated) | 1.05 (inactive)
26 | CC(C)C(c1nnnn1CCc1ccccc1)N1CCOCC1 (configuration not stated) | 1.03 (inactive)
27 | CC(C)(C=O)C1=CC(=O)c2ccccc2C1=O | 1.3 (inactive)
28 | COc1cccc2c1C(=O)C=C(C)C2=O | 1.23 (inactive)
29 | Cc1ccc(N2CCN(C(=O)c3cccc([N+](=O)[O-])c3)CC2)cc1Cl | 0.82 (inactive)
30 | O=C(CSc1ccccc1)Nc1ccc(C(=O)Nc2ccc(O)cc2)cc1 | 1.06 (inactive)
31 | O=C(Cn1cnc2cc([N+](=O)[O-])ccc2c1=O)Nc1ccc2c(c1)OCO2 | 0.88 (inactive)
32 | Cc1cccc(NC(=S)NNC(=O)COc2ccc(Cl)cc2Cl)c1 | 1.14 (inactive)
33 | COc1ccc(NC(=S)NNC(=O)COc2ccc(Cl)cc2Cl)cc1 | 0.84 (inactive)
34 | O=C(NCc1ccc(Cl)cc1)C1CCC(CNc2c(N3CCOCC3)c(=O)c2=O)CC1 (configuration not stated) | 1.07 (inactive)
35 | O=C(N/N=C/c1cc([N+](=O)[O-])ccc1O)c1cc(-c2ccccc2)nc2ccccc12 | 1.16 (inactive)
36 | COc1cc([N+](=O)[O-])cc(/C=N/NC(=O)c2cc(C)nc3ccccc23)c1O | 1.4 (inactive)
37 | Cc1ccccc1-c1nc(CN2CCSCC2)c(C)o1 | 1.04 (inactive)

From PubChem BioAssay AID1465 (SRMLSC, 2008)
